Data published in PubChem BioAssay.
Results filed as inconclusive are left out. Active and inactive are the calls of the source.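 The calls were made as follows, unless noted: active = inhibition over a set limit, the all-compound mean plus 3 SD, in both replicate runs; inconclusive = over that limit in just one replicate run; inactive = at or under that limit in both runs.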

Tests used:
[1] = Her2 expression decrease, cell viability multiplex – SKBR3 breast tumor cells, AlphaScreen, ATP viability, primary screen (AID 461;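 active = Her2 level under about 52% in both replicate screens, with viability over 70% of control, limit read from the data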;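 as to Her2 level: lower value means less Her2 protein in the cells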;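 as to viability: percent of carrier control wells set as 100% viability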); conditions: SKBR3 Her2 protein level, 18-24 h, measured here: SKBR3 viability, ATP luminescence, at 10 µM
[2] = biological target: Receptor tyrosine-protein kinase erbB-2 (Homo sapiens) (UniProt P04626); assay: as above; conditions: 18-24 h, at 10 µM, stronger effect = lower value
Receptor tyrosine-protein kinase erbB-2 (Homo sapiens), sequence (P04626 whole entry, looked up): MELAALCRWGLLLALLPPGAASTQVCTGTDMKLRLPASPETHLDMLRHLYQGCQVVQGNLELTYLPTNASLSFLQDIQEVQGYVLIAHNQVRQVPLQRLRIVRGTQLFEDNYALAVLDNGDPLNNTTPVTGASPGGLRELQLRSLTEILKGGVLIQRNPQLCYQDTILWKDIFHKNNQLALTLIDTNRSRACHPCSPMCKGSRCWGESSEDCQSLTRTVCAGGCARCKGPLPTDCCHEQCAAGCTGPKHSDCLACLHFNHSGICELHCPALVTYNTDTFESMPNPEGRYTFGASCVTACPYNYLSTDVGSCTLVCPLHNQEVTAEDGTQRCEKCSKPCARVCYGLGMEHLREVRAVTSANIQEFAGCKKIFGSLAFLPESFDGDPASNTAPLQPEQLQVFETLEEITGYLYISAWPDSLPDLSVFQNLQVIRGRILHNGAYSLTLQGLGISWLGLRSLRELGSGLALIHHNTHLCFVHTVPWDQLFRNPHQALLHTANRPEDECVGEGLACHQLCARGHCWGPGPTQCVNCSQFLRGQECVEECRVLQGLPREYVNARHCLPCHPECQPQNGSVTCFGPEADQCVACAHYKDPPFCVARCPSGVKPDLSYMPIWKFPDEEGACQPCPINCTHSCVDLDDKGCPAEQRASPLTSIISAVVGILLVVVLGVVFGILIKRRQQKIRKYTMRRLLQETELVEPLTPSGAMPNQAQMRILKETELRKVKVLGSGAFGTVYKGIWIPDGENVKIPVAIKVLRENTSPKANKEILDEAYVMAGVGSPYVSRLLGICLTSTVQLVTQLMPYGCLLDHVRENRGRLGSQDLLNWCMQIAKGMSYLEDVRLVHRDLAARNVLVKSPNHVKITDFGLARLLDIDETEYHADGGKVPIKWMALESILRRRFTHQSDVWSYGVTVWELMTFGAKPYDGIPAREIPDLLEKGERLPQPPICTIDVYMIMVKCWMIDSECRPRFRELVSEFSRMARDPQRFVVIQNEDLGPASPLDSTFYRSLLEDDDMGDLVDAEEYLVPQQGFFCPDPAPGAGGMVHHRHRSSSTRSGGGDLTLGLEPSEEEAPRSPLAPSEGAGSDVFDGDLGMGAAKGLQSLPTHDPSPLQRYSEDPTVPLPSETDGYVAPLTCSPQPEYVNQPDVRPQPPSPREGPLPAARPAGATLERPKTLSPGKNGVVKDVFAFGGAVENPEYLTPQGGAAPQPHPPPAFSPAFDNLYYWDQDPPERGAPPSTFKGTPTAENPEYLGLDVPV

[3] = reduced viability of SK-BR-3 breast cancer cells – cell-based, 24 h, human, pilot screen (AID 572;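 active = viability at or below 10% of carrier control in both of two separate runs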;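 also: compound exposure lasted between 18 and 24 h rather than exactly 24 h; 100% = carrier-treated control wells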); conditions: SK-BR-3 viability, CellTiter-Glo luminescence, at 10 µM, stronger effect = lower value
[4] = HUVEC growth inhibition – cell-based, human, primary screen (AID 575;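 active = viability at or below 30% in both replicate assays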;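 also: 100% = median of untreated cell wells with 0.1% DMSO on each plate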); conditions: HUVEC proliferation, CellTiter-Glo luminescence, 72 h; at 10 µM; stronger effect = lower value
[5] = H69AR cell proliferation blockers – human, duplicate replicates, primary screen (AID 580;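 active = viability at or under a set limit in both replicates, limit being median viability minus 3 SD, cut at about 48% in these data, passing the limit was not always enough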;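 also: 100% = mean luminescence of untreated wells and 0% = no signal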); conditions: H69AR lung tumor cells viability, ATP luminescence, 72 h; at 10 µM; stronger effect = lower value
[6] = MRP1 drug-resistance reversers in H69AR cells – cell-based, doxorubicin co-treatment, pilot screen (AID 601;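 active = viability loss from added drug above about 55%, and viability with drug at most 40%, in both replicates, limit read from the data, passing the limit was not always enough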); conditions: CellTiter-Glo, 72 h, at 10 µM; for differential viability (reversal): stronger effect = higher value
[7] = yeast transport mutant growth inhibition pilot in 384-well plates, post-Golgi transport modulator project (AID 636; in the data active = inhibition above about 31%); conditions: absorbance 615 nm, about 18 h, stronger effect = higher value
[8] = growth suppression of yeast trafficking mutant, preliminary HTS, modulators of trafficking downstream of Golgi apparatus project, 1536-format plate, OD 615 nm (AID 637; in the data active = inhibition above about 30%); conditions: yeast transport mutant growth, absorbance 615 nm, 18 h; stronger effect = higher value
[9] = S. cerevisiae growth inhibition in permissive medium (OD615), pilot counter-assay for S. cerevisiae lifespan shortening project, permissive growth control (AID 705;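 active = growth inhibition above 25% in both replicates, a cutoff set 3 SD above the mean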); conditions: OD615, 24 h, at 10 µM, stronger effect = higher value
[10] = S. cerevisiae growth inhibition in restrictive medium, OD615, pilot screen, restrictive growth control, yeast lifespan reduction project (AID 706;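 active = growth inhibition above a set limit, 3 SD over mean compound inhibition, in both replicates, cut at about 43% in these data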;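 also: modified DeaD lifespan yeast strain shifted to restrictive glucose medium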); conditions: OD615, 48 h, at 10 µM, stronger effect = higher value
[11] = doxorubicin toxicity protection in MRP-1 cells – H69AR cells, CellTiter-Glo, duplicate, MRP-1 activator project, pilot screen (AID 807;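 active = viability increase at or above a cutoff of the median across tested compounds plus 3 SD, cut at about 8.5% in these data, passing the limit was not always enough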;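 also: compound pretreatment 18-22 h then 72 h combined with doxorubicin; 0% = doxorubicin alone and 100% = vehicle without doxorubicin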); conditions: H69AR viability with doxorubicin, CellTiter-Glo luminescence; at 10 µM; stronger effect = higher value
[12] = viability of HCT116 without oncogenic beta-catenin – human colon tumor cells, pilot screen (AID 823;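 active = cell viability at or below a set limit in both duplicate runs, the limit being the all-compound median minus 4 SD, cut at about 23% in these data, passing the limit was not always enough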;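 also: 0% = wells killed by 20 µM Hyamine and 100% = untreated DMSO cell wells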); conditions: HCT116 beta-catenin knockout viability, CellTiter-Glo, 60 h; at 10 µM; stronger effect = lower value
[13] = viability of PTEN-null HCT116 cells – cell-based, HCT116 clonal line, CellTiter-Glo, pilot screen (AID 824;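 active = viability at or below 27.92% in each of two runs, the all-compound median minus 4 SD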;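 also: 0% = 20 µM Hyamine control and 100% = vehicle cell control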); conditions: HCT116 PTEN-deleted viability, 60 h, at 10 µM, stronger effect = lower value
[14] = RAM pathway blockade in budding yeast – dse1pr::URA3 reporter, 5-FOA selection, pilot screen (AID 869);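 also: 0% = DMSO wells with no growth and 100% = 10 µM 1-NA-PP1 with full growth; RAM network block rescues cells from 5-FOA so hits raise OD615 growth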; conditions: S. cerevisiae dse1pr::URA3 5-FOA growth, OD615, 2 d; at 10 µM; stronger effect = higher value; strain carries analog-sensitive mutant Cbk1 kinase
[15] = RAM signaling pathway blockade in yeast – S. cerevisiae, Pdr1DBD-CYC8 efflux-inhibited sensitized strain, primary screen (AID 1298;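 active = RAM network inhibition above 8.4% in each of two replicates, 3 SD over the compound average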;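 also: 0% = DMSO untreated cells without growth and 100% = 10 µM 1-NA-PP1 full growth; higher means more yeast growth rescued from 5-FOA killing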); conditions: S. cerevisiae cbk1-as DSE1-URA3 strain, 5-FOA growth OD615, 2 d; at 50 µM; stronger effect = higher value
[16] = H69AR cells + 2 uM doxorubicin, measured here: viability with 2 uM doxorubicin, stronger effect = lower value
[17] = H69AR cells, compound alone cytotoxicity

| Compound | viability [1] | Her2 level [2] | viability [3] | viability [4] | viability [5] | differential viability (reversal) ([6]; H69AR cells + 2 uM doxorubicin) | viability [6, 16] | viability [6, 17] | inhibition [7] | inhibition [8] | growth inhibition [9] | growth inhibition [10] | viability increase [11] | viability [12] | viability [13] | inhibition [14] | RAM network inhibition [15] |
| --- | --- | --- | --- | --- | --- | --- | --- | --- | --- | --- | --- | --- | --- | --- | --- | --- | --- |
| c1ccc2c(c1)Cc1cc(CN3CCOCC3)ccc1-2 | 85% | 100% (inactive) | 85% (inactive) | 99.7% (inactive) | 89.3% (inactive) | -2.81% (inactive) | 92.1% | 89.3% | 2.34% (inactive) | -1.15% (inactive) | -14.7% (inactive) | -4.66% (inactive) | 0.12% (inactive) | 92.3% (inactive) | 97.5% (inactive) | 1.01% (inactive) | 0.21% (inactive) |
| c1ccc(-n2ncc3c(NC4CCCCCC4)ncnc32)cc1 | 83.5% | 77% (inactive) | 83.5% (inactive) | 75.2% (inactive) | 45.8% (active) | -28.2% (inactive) | 74% | 45.8% | -4.93% (inactive) | 1.67% (inactive) | -7.69% (inactive) | -4.42% (inactive) | -2.91% (inactive) | 88.4% (inactive) | 65.7% (inactive) | 1.17% (inactive) | 6.78% (inactive) |
| CCN1CCN(C(c2cccs2)C(C)NC(=O)c2ccccc2)CC1 (stereo not given) | 92% | 88% (inactive) | 92% (inactive) | 104% (inactive) | 87.3% (inactive) | 6.01% (inactive) | 81.3% | 87.3% | -0.26% (inactive) | 4% (inactive) | -5.51% (inactive) | 1.4% (inactive) | -0.71% (inactive) | 101% (inactive) | 105% (inactive) | -0.445% (inactive) | 5.79% (inactive) |
| COc1cccc2cc(C(=O)OC3CCN(C)CC3)c(=O)oc12 | 96% | 103% (inactive) | 96% (inactive) | 94.7% (inactive) | 105% (inactive) | 18.2% (inactive) | 86.5% | 105% | -3.08% (inactive) | 0.67% (inactive) | -7.33% (inactive) | -8.68% (inactive) | -3.68% (inactive) | 104% (inactive) | 107% (inactive) | -0.245% (inactive) | 2.9% (inactive) |
| Cc1cc(NC(=O)c2cccc(S(=O)(=O)N3CC(c4ccccc4)CC3=O)c2)no1 (stereo not given) | 92% | 97.5% (inactive) | 92% (inactive) | 98.8% (inactive) | 97.6% (inactive) | 6.25% (inactive) | 91.3% | 97.6% | -6.4% (inactive) | 3.33% (inactive) | -15.3% (inactive) | -8.59% (inactive) | 1.83% (inactive) | 96.8% (inactive) | 90.5% (inactive) | 1.83% (inactive) | 5.71% (inactive) |
| CCCNc1nc(N2CCOCC2)nc(N2CCOCC2)n1 | 97.5% | 110% (inactive) | 97.5% (inactive) | 109% (inactive) | 90.5% (inactive) | -3.39% (inactive) | 93.9% | 90.5% | -0.52% (inactive) | -7.38% (inactive) | -4.61% (inactive) | 2.38% (inactive) | -0.12% (inactive) | 92.8% (inactive) | 102% (inactive) | 1.26% (inactive) | 2.19% (inactive) |
| COc1cccc(-c2nc3n(n2)C(c2cccs2)C(C(=O)Nc2cccnc2)=C(C)N3)c1 (stereo not given) | 78% | 79% (inactive) | 78% (inactive) | 83.2% (inactive) | 101% (inactive) | -5.46% (inactive) | 107% | 101% | -2.93% (inactive) | -0.67% (inactive) | -13.1% (inactive) | -6.04% (inactive) | -2.26% (inactive) | 87.2% (inactive) | 93% (inactive) | -0.145% (inactive) | 5.84% (inactive) |
| CCOC(=O)C1=C(C)NC(=O)NC1c1ccc(OCCO)c(OC)c1 (stereo not given) | 92.5% | 85% (inactive) | 92.5% (inactive) | 96.6% (inactive) | 92.1% (inactive) | -1.96% (inactive) | 94.1% | 92.1% | -6.08% (inactive) | -2.3% (inactive) | 1.63% (inactive) | 1.81% (inactive) | -1.65% (inactive) | 102% (inactive) | 100% (inactive) | 1.9% (inactive) | -1.29% (inactive) |
| Cc1cc(NC(=O)CS(=O)(=O)c2cn(Cc3cccc(F)c3)c3ccccc23)no1 | 124% | 75.5% (inactive) | 124% (inactive) | 69.7% (inactive) | 92.7% (inactive) | 3.98% (inactive) | 88.7% | 92.7% | -6.62% (inactive) | -4.67% (inactive) | -5.79% (inactive) | -24.3% (inactive) | -1.03% (inactive) | 65.8% (inactive) | 72.2% (inactive) | 1.3% (inactive) | 5.39% (inactive) |
| O=C1c2ccccc2C(Nc2ccc(F)c(Cl)c2)N1Cc1ccco1 (stereo not given) | 92% | 99% (inactive) | 92% (inactive) | 58.4% (inactive) | 74% (inactive) | -0.96% (inactive) | 75% | 74% | -1.6% (inactive) | 3.83% (inactive) | -5.7% (inactive) | -1.3% (inactive) | -4.57% (inactive) | 72.8% (inactive) | 77.1% (inactive) | 1.6% (inactive) | 7.74% (inactive) |
